# Targets with a hit are over-represented here; the source holds about 7,900 in all. About 0.6% of all pairs of compound and target were hits. Values without a mark were called inactive.
# Assays:
# Assay in all cases: log2 fold change, soluble protein after heating vs DMSO (PISA); higher = thermal stabilisation; K562 cells, 10 uM, 30 min; active = over 0.2 and 3.5 SD of the protein, either way, in both replicates (recomputed)
# [1] = compound: CS(=O)(=O)c1ccc(-c2cnc(N)c(C(=O)Nc3ccccc3)n2)cc1
# Outline: (§1)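 Soluble protein was quantified by TMTpro 16plex LC-MS/MS after channel sums were equalised. It was obtained as the supernatant after 21,000xg for 90 min from pooled aliquots of K562 cells (2×10^6 cells/mL, 10 μM compound, 30 min) heated for 3 min across 48°C-58°C and extracted in PBS with 0.5% NP-40 at 4°C. Thermal stability values are relative to control samples and come from duplicates. They are given as log2 fold changes.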
# [2] = compound: C[C@@H](Oc1cc(-c2cnn(C3CCNCC3)c2)cnc1N)c1c(Cl)ccc(F)c1Cl [crizotinib]
# Outline: as §1
# [3] = compound: C[C@@H]1COCCN1C2=NC(=NC(=C2)C3(CC3)S(=O)(=O)C)C4=C5C=CNC5=CC=C4
# Outline: as §1
# [4] = compound: C[C@H](C1=CC=C(C=C1)C(=O)NC2=C3C=CNC3=NC=C2)N
# Outline: as §1
# [5] = compound: C[C@H](Nc1ncnc2nc[nH]c12)c1cc2cccc(Cl)c2c(=O)n1-c1ccccc1 [duvelisib]
# Outline: as §1
# [6] = compound: Cc1cc(Nc2cc(CN3CCOCC3)c3nc(C)c(Cc4ccc(Cl)cc4F)n3n2)n[nH]1 [gandotinib]
# Outline: as §1
# [7] = compound: Cc1cc(Nc2cc(N3CCN(C)CC3)nc(Sc3ccc(NC(=O)C4CC4)cc3)n2)n[nH]1 [tozasertib]
# Outline: as §1
# [8] = compound: Cc1cc(SCc2sc(-c3ccc(C(F)(F)F)cc3)nc2C)ccc1OCC(=O)O
# Outline: as §1
# [9] = compound: Cc1ccc(-n2nc(C(C)(C)C)cc2NC(=O)Nc2ccc(OCCN3CCOCC3)c3ccccc23)cc1 [doramapimod]
# Outline: as §1
# [10] = compound: Cc1ccc(C(=O)N(CCCN)[C@@H](c2nc3cc(Cl)ccc3c(=O)n2Cc2ccccc2)C(C)C)cc1 [ispinesib]
# Outline: as §1
# [11] = compound: Cc1ccc(NC(=O)c2ccc(CN3CC[C@H](N(C)C)C3)c(C(F)(F)F)c2)cc1Nc1nccc(-c2cncnc2)n1 [bafetinib]
# Outline: as §1
# [12] = compound: Cc1cccc(CC(=O)N2CCc3c2ccc(-c2cn(C)c4ncnc(N)c24)c3F)n1
# Outline: as §1
# [13] = compound: Cc1cn(-c2cc(NC(=O)c3ccc(C)c(Nc4nccc(-c5cccnc5)n4)c3)cc(C(F)(F)F)c2)cn1 [nilotinib]
# Outline: as §1
# [14] = compound: Cc1nc(Nc2n[nH]c3c2CN(C(=O)N[C@H](CN(C)C)c2ccccc2)C3(C)C)c2sccc2n1
# Outline: as §1
# [15] = compound: Cc1nc(Nc2ncc(C(=O)Nc3c(C)cccc3Cl)s2)cc(N2CCN(CCO)CC2)n1 [dasatinib]
# Outline: as §1
# [16] = compound: Cc1ncc(-c2ccnc(Nc3ccc(S(C)(=O)=O)cc3)n2)n1C(C)C
# Outline: as §1
# [17] = compound: Cn1cc(-c2ccc3c(c2)CCN3C(=O)Cc2cccc(C(F)(F)F)c2)c2c(N)ncnc21
# Outline: as §1
# [18] = compound: Cn1cc(-c2ccc3nnc(C(F)(F)c4ccc5ncccc5c4)n3n2)cn1
# Outline: as §1
# [19] = compound: Cn1cncc1[C@@](N)(c1ccc(Cl)cc1)c1ccc2c(c1)c(-c1cccc(Cl)c1)cc(=O)n2C [tipifarnib]
# Outline: as §1
# [20] = compound: FC(F)(F)c1ccc(/C=C/c2nc(COc3ccc(CCCCn4ccnn4)cc3)co2)cc1 [mubritinib]
# Outline: as §1
# Chain of UniProt O60493 (O60493 whole entry, looked up): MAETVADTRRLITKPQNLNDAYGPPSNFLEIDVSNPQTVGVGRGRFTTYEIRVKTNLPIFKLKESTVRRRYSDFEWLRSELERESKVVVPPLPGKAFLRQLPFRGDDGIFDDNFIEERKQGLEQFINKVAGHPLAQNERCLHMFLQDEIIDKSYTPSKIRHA
# Chain of UniProt Q14849 (Q14849 whole entry, looked up): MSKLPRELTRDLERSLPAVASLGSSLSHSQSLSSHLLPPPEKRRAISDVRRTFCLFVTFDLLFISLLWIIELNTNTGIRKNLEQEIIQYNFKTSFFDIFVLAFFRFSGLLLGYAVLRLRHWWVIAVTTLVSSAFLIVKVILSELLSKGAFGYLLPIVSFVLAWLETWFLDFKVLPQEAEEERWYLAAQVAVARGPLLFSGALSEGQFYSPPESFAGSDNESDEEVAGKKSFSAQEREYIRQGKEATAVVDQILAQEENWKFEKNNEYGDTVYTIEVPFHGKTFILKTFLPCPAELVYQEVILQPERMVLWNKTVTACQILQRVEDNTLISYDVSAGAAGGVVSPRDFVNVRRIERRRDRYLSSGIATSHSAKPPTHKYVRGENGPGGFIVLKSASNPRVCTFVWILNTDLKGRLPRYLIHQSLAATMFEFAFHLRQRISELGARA
# Chain of UniProt Q9H254 (Q9H254 whole entry, looked up): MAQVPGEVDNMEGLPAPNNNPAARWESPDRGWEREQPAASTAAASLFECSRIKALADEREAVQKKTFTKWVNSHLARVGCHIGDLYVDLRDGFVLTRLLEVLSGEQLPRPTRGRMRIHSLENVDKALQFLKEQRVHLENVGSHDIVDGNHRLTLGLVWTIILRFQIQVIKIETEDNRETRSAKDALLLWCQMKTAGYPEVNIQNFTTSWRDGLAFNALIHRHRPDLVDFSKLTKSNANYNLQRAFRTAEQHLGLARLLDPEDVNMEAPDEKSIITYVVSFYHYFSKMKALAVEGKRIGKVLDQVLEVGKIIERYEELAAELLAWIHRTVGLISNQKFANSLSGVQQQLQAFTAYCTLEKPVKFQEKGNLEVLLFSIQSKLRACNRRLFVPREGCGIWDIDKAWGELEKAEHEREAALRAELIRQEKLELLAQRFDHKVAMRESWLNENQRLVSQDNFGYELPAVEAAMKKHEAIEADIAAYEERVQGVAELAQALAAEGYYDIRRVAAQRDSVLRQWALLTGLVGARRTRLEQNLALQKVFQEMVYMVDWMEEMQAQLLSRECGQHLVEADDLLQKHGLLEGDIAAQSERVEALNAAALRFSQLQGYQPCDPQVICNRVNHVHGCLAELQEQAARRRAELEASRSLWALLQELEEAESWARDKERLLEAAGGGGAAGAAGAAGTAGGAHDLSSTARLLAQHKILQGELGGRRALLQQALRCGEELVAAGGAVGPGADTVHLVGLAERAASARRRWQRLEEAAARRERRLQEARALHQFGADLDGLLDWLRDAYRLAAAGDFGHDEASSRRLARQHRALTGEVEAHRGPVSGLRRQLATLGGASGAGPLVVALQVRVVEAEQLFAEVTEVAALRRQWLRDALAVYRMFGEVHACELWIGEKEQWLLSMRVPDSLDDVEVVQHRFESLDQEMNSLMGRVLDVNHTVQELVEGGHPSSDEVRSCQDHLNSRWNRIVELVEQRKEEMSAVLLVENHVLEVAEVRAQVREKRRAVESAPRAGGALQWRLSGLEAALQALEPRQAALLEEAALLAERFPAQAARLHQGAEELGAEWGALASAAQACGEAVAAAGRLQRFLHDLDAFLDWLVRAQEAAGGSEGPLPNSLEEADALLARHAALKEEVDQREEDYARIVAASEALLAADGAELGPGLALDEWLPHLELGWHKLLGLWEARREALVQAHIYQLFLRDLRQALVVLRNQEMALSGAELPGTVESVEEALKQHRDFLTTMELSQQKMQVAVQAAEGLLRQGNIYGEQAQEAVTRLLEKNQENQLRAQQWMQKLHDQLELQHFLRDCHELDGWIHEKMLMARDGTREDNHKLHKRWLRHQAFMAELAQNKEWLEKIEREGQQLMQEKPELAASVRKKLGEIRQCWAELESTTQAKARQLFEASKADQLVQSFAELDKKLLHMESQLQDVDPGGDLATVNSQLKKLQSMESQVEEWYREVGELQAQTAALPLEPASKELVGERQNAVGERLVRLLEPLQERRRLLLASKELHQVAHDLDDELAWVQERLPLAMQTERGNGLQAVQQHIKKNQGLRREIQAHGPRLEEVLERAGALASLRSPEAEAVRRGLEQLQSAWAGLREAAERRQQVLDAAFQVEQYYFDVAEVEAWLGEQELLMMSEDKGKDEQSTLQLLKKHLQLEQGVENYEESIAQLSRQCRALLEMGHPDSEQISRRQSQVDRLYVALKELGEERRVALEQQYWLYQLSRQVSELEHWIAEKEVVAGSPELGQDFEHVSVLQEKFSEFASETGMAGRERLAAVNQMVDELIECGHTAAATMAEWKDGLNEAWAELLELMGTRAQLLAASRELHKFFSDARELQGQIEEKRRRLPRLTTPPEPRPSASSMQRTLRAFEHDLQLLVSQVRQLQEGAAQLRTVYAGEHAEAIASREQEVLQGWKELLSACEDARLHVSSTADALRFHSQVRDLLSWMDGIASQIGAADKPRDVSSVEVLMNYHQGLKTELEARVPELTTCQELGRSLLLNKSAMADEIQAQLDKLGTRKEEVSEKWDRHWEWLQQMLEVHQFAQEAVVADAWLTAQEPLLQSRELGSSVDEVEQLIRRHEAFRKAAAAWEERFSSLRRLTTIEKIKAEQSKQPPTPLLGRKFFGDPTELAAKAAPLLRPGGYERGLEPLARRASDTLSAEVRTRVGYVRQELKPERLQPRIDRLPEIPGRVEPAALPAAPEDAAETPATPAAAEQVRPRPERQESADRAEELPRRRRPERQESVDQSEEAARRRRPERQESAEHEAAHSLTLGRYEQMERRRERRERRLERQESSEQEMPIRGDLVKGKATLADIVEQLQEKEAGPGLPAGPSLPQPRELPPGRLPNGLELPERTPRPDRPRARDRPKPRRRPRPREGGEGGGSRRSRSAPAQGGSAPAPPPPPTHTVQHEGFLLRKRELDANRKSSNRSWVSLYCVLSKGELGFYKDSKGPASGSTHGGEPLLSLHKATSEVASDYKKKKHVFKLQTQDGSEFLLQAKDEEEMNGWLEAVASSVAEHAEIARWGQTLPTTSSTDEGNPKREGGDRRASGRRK
# Chain of UniProt Q92581 (Q92581 whole entry, looked up): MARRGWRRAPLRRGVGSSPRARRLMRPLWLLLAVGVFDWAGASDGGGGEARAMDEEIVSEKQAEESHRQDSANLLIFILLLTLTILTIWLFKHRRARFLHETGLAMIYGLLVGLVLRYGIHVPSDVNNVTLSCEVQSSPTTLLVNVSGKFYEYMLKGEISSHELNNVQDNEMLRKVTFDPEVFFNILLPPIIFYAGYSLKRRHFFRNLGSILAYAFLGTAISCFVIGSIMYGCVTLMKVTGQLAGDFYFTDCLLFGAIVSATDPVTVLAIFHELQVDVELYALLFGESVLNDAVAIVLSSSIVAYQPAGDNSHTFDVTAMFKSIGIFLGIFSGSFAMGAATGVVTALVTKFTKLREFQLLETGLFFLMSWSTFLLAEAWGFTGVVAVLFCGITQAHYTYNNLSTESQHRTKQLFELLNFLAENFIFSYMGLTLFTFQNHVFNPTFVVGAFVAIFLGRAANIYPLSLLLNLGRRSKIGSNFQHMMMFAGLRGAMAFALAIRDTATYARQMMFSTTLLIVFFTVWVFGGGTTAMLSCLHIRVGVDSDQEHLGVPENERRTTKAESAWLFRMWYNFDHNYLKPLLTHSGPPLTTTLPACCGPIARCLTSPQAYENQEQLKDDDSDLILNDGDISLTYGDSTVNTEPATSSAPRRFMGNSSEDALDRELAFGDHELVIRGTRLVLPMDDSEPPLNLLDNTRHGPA
# Chain of UniProt Q13586 (Q13586 whole entry, looked up): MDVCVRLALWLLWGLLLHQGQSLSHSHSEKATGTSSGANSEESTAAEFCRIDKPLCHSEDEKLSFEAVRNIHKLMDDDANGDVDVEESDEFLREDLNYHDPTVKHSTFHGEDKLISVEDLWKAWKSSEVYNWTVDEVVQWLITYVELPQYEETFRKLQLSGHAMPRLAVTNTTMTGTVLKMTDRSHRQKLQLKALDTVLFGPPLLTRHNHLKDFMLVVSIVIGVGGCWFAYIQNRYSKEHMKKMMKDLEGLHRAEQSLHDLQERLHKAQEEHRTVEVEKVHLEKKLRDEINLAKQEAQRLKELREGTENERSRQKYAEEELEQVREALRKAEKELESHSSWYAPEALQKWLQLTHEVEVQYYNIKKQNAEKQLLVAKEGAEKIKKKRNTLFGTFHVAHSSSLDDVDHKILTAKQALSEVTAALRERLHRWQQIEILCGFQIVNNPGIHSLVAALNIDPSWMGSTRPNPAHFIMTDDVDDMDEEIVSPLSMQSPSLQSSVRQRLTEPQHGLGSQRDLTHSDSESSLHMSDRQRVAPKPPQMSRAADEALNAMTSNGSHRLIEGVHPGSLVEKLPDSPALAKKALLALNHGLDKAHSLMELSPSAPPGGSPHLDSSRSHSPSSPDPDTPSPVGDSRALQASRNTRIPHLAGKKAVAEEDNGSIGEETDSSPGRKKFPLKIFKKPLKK
# Chain of UniProt O95149 (O95149 whole entry, looked up): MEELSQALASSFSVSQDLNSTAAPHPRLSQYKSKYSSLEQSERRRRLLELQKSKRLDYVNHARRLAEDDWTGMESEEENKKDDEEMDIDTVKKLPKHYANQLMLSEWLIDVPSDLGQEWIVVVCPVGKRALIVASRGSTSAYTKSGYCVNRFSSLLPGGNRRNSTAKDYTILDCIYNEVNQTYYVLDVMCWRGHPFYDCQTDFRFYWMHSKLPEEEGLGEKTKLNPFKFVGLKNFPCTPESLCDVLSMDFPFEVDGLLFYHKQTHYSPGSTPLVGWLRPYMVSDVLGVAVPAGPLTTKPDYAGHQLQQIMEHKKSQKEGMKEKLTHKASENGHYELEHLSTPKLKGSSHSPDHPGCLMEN
Target,log2 fold change [1],log2 fold change [2],log2 fold change [3],log2 fold change [4],log2 fold change [5],log2 fold change [6],log2 fold change [7],log2 fold change [8],log2 fold change [9],log2 fold change [10],log2 fold change [11],log2 fold change [12],log2 fold change [13],log2 fold change [14],log2 fold change [15],log2 fold change [16],log2 fold change [17],log2 fold change [18],log2 fold change [19],log2 fold change [20]
TCOF1 isoform 4 (UniProt Q13428),-0.008,-0.053,0.021,-0.016,-0.029,0.042,0.002,-0.047,0.013,-0.01,-0.037,-0.012,-0.022,0.045,0.048,-0.034,-0.046,-0.014,0.022,0.025
TLK2 isoform 2 (UniProt Q86UE8),-0.063,-0.031,0.139,-0.095,-0.007,0.165,-0.047,-0.07,-0.042,0.019,-0.051,-0.042,0.006,-0.407 (active),-0.01,0.007,0.046,-0.033,0.01,-0.001
STARD3 (UniProt Q14849),0.017,-0.36 (active),0.194,-0.043,0.065,0.098,-0.06,-0.015,0.043,-0.559 (active),-0.097,0.064,0.215,0.218,0.284,0.068,0.119,-0.018,0.022,-0.067
STXBP2 isoform 3 (UniProt Q15833),0.049,-0.301,0.022,0.039,0.019,-0.03,0.03,0.17,0.152,-0.306,0.088,0.096,-0.099,-0.147,-0.131,-0.014,0.073,0.086,-0.086,0.164
SP3 (UniProt Q02447),-0.005,0.013,-0.071,0.123,0.031,0.086,0.032,0,0.089,-0.046,0.022,-0.018,-0.01,0.093,0,-0.042,-0.044,0.103,-0.041,-0.045
SNX12 isoform 1 (UniProt Q9UMY4),0.004,-0.055,0.081,0.007,-0.162,-0.204,0.021,0.044,-0.036,-0.097,-0.067,0.042,-0.038,-0.016,-0.043,-0.191,0.038,0.008,-0.015,-0.009
SLC9A6 isoform 2 (UniProt Q92581),0.028,0.048,0.022,-0.005,0.079,-0.105,-0.024,-0.067,0,-0.331 (active),-0.049,0.012,0.039,0.011,0.017,-0.002,-0.019,0.026,0.047,0.033
STIM1 (UniProt Q13586),0.015,-0.07,0.087,-0.028,0.014,-0.008,-0.018,0.057,0.011,-0.233,-0.143,0,0.002,-0.01,-0.006,-0.025,0.028,0.01,0.012,0.016
STK4 (UniProt Q13043),0.009,-0.01,0.032,0.036,0.068,0.043,-0.021,-0.004,-0.008,-0.03,-0.053,-0.027,-0.003,0.143,-0.052,-0.016,0.005,0,0.039,-0.028
SPTBN4 (UniProt Q9H254),0.026,0.09,-0.024,0.098,0.007,-0.03,-0.039,-0.003,-0.03,0.06,-0.036,-0.044,-0.167,0.027,0.017,-0.04,-0.014,0.03,-0.09,0.066
THRAP3 (UniProt Q9Y2W1),0.014,0.04,0.019,-0.111,0.044,-0.003,-0.078,-0.071,0.133,-0.043,0.052,-0.025,0.049,-0.177,-0.009,0,-0.045,-0.033,0.118,0.063
SNX3 (UniProt O60493),-0.035,-0.106,0.062,0.048,-0.385 (active),-0.164,-0.023,0.085,0.04,-0.141,0.01,0.032,-0.034,0.035,-0.163,-0.339 (active),-0.03,0.001,0.019,-0.108
SNUPN (UniProt O95149),0.019,-0.187,0.045,-0.007,-0.001,-0.074,0.017,-0.014,-0.007,0.029,-0.031,0.006,-0.025,-0.009,-0.051,0.018,0.013,-0.054,0.003,0.06
TFRC (UniProt P02786),0.026,-0.283 (active),0.012,-0.018,0.047,-0.011,-0.01,-0.023,-0.012,-0.059,-0.277 (active),-0.038,-0.005,-0.043,0.009,-0.018,0.012,0.027,-0.004,0.052
SPG11 (UniProt Q96JI7),0,0.058,-0.282,0.619,-0.397,0.173,-0.255,0,-0.01,-0.328,-0.493,-0.584,-0.015,0.117,0.065,-0.006,-0.051,0.146,0.258,-0.009
SPAG9 (UniProt O60271),0.046,-0.056,-0.002,0.065,-0.017,-0.034,0.049,0.012,0.023,-0.188,-0.056,-0.014,-0.039,-0.074,-0.076,0.015,-0.018,0.012,-0.005,0.054
